We go through 32 compounds from ChEMBL document CHEMBL3433997, “St. Jude Leishmania screening dataset” (2016).

What all share (format): functional
Test [1] deals with Solute carrier family 2, facilitated glucose transporter member 1 (Homo sapiens) (UniProt P11166). Kind of test: ST_JUDE_LEISH: Cytotoxicity at 2uM final concentration against transgenic Leishmania Mexicana promastigotes LmGLUT1 that are glucose transport deficient and complemented with the human glucose transporter GLUT1. Activity is measured by DNA content using SYBR green in vitro.

Test [2] addresses Hexose transporter 1 (Plasmodium falciparum) (UniProt O97467). Briefly: ST_JUDE_LEISH: Cytotoxicity at 2uM final concentration against transgenic Leishmania Mexicana promastigotes LmPfHT that are glucose transport deficient and complemented with the Plasmodium falciparum hexose transporter. Activity is measured by DNA content using SYBR green in vitro.
The target in test [3] is Glucose transporter (Leishmania mexicana) (UniProt O61059). Kind of test: ST_JUDE_LEISH: Cytotoxicity at 2uM final concentration against transgenic Leishmania Mexicana promastigotes LmGT2 that are glucose transport deficient and complemented with the L. Mexicana glucose transporter 2. Activity is measured by DNA content using SYBR green in vitro.

Chain of Solute carrier family 2, facilitated glucose transporter member 1 (Homo sapiens) (P11166 whole entry): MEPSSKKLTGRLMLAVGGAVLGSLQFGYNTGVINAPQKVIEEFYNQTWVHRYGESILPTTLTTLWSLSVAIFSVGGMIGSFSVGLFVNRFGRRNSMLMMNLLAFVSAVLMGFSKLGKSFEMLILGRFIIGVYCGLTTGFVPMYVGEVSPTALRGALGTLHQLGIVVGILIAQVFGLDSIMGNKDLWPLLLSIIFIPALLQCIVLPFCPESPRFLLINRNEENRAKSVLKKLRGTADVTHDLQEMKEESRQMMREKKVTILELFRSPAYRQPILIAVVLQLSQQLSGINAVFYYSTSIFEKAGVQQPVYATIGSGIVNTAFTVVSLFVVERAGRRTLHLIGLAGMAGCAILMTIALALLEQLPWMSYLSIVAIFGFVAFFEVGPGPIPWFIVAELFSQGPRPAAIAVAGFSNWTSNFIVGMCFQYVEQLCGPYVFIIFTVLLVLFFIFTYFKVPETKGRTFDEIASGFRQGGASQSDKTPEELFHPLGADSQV

In general, inhibition refers to the change of the read-out against control, counted positive when it falls. In the case of `Cc1nnc2c(NC(=O)NC3CCCC3)cc3cc(-c4ccc(CN(C)C)cc4)ccc3n12`, the inhibition was found to be 0.94% in test [1], 1.31% in test [2] and 0.22% in test [3].
For the compound `Cc1ccc(-c2nn3c(O)c4c(nc3c2C)CCCC4)cc1`, the inhibition in test [1] is -0.48%; in test [2] it was 1.68%; in test [3], 1.28%.
For `O=C(Nc1ccccc1N1CCOCC1)c1ncoc1-c1ccccc1C(F)(F)F`, in that order: 3.99%, 2.36% and 2.48%.
On to `O=S(=O)(Nc1cccc(CCN2CCC(N3CCCCC3)CC2)c1)c1ccc(Cl)cc1`, for which the values for the inhibition in test [1], in test [2] and in test [3] were 1.09%, 1.72% and 0.8%, respectively.
With `O=C(NCCCCCN1CCC(c2c[nH]c3ccccc23)CC1)Nc1cccc(Br)c1`, the inhibition in test [1] was determined as 8.56%; in test [2], 7.56%; in test [3], 5.45%.
For `CC(C)N1CCN(C(=O)c2ccc(CN(C)CCCN3CCN(c4cccc(Cl)c4Cl)CC3)s2)CC1`, in that order: 0.58%, 0.7% and 0.8%.
The matching figures for `CN(C)CCOc1cc(NC(=O)Nc2ccc(-c3ccccc3)cc2)ccc1I`: 12.5%, 12.7% and 12.6%.
In the case of `O=C(Nc1ccc(-c2ccc(-c3nc4ccccc4[nH]3)s2)cc1)c1ccncc1`, the inhibition in test [1] amounted to 12.7%; in test [2] it was 8.04%; in test [3], 5.66%.
Turning to `Cc1ccc(-c2ccn(Cc3cccc(OCc4ccccc4)c3)n2)cn1.Cc1ccc(-c2ccnn2Cc2cccc(OCc3ccccc3)c2)cn1`, the inhibition in test [1] is 2.15%; in test [2], 1.4%; in test [3], -0.57%.
For `FC(F)(F)c1ccc2[nH]c(-c3ccc(-c4ccc(CNCc5cnn(-c6ccccc6)n5)cc4)s3)nc2c1`, in that order: 2.88%, 1.1% and 2.24%.
Regarding `c1ccc(C2CCC(N3CCC(N4CCN(c5ccccc5)CC4)CC3)CC2)cc1` (stereo unspecified), the values for the inhibition in test [1], in test [2] and in test [3] were 5.35%, 7.92% and 8.3%, respectively.
As to `CN1CCCN(Cc2cccc(-c3ccc(NC(=O)c4ccc(Cl)cc4)cc3)c2)CC1`, the inhibition in test [1] came to 55.2%; in test [2] it was 50.2%; in test [3], 21.9%.
With `Fc1ccc2[nH]c(-c3cccc(-c4cccc(CN5CCN(c6ccncc6)CC5)c4)c3)nc2c1`, the inhibition was 0.24% in test [1], 1.73% in test [2] and 0.3% in test [3].
For `COC(=O)c1cccc(NC(=O)NCCNc2ccnc(Nc3ccc(F)cc3)n2)c1`, the inhibition in test [1] was found to be 4.31%; in test [2] it was 3.02%; in test [3], 2.45%.
For `O=C(/C=C/c1ccc(Cl)c(Cl)c1)NCCCCCN1CCC(NC(=O)Nc2ccc(Cl)c(C(F)(F)F)c2)CC1`, in that order: 1.18%, 0.31% and 1.66%.
Take `O=C(Nc1cccc(-c2nn3ncccc3c2-c2ccnc(Nc3ccc(N4CCOCC4)cc3)n2)c1)c1c(F)cccc1F`: the inhibition stood at 10.7% in test [1], 16.6% in test [2] and 6.47% in test [3].
`COc1cccc(CNC[C@@H](O)[C@H](Cc2ccccc2)NC(=O)c2cc(OC(C)C)cc(N3CCCCS3(=O)=O)c2)c1`: the inhibition is 0.5% in test [1], -0.88% in test [2] and -0.67% in test [3].
The matching figures for `O=C(Nc1c(F)cccc1F)c1cccc(-c2nn3ccccc3c2-c2ccnc(Nc3cccc(-c4cnco4)c3)n2)c1`: 12.2%, 4.66% and 1.5%.
Turning to `COc1cc2ncnc(Nc3ccc4nc(Cc5ccccc5)[nH]c4c3)c2cc1OC`, the inhibition in test [1] was 1.2%; in test [2], 1.95%; in test [3], 2.53%.
Take `O=C(NC1CCC(CCN2Cc3cccc(F)c3C2)CC1)c1cccc(-c2cccnc2)c1` (stereo unspecified): the values for the inhibition in test [1], in test [2] and in test [3] were 0.7%, 1.22% and -1.89%, respectively.
For `CN(C)S(=O)(=O)c1ccc(C(=O)N(c2nc(-c3ccccc3)cs2)C2CCCCC2)cc1`, the inhibition in test [1] stood at 3.2%; in test [2] it was 3.31%; in test [3], 2.06%.
As for `Cc1noc(-c2ccc(O)cc2O)c1-c1ccc2c(c1)OCCCO2`, the inhibition in test [1] is 0.11%; in test [2] it was 0.09%; in test [3] it was 0.22%.
On to `CCc1cn2c3c(cc(C(=O)N[C@@H](Cc4ccccc4)[C@H](O)CNC(C)(C)c4cccc(OC)c4)cc13)N(C)S(=O)(=O)C2`, for which the inhibition in test [1] was determined as 1.01%; in test [2], 1.91%; in test [3], 0.96%.
Turning to `O=C(O)c1ccc2c(c1)N(C(=O)CNCc1ccc(F)cc1)CC(=O)N2CCCc1ccccc1`, the results for the inhibition in test [1], in test [2] and in test [3] were -4.22%, -1.82% and -2.25%, respectively.
Take `CCn1ccc2c3c(N)nc(N)nc3ccc21`: the values for the inhibition in test [1], in test [2] and in test [3] were 1.21%, 2.13% and -1.34%, respectively.
For `Cc1[nH]c2ccc(NS(C)(=O)=O)cc2c1C1CCN(CCC2CCN(C(=O)/C=C/c3ccc(Cl)c(Cl)c3)CC2)CC1`, the inhibition in test [1] was -0.38%; in test [2], -1.33%; in test [3], -1.24%.
The matching figures for `CS(=O)(=O)c1ccc(OCCCN(Cc2ccccc2C(F)(F)F)c2ccc(C#N)c(C(F)(F)F)c2)cc1`: 1.51%, 3.33% and 0.65%.
In the case of `N#Cc1ccc2c(c1)CN(CCCCNC(=O)c1ccc(-c3ccccc3)cc1)CC2`, the inhibition in test [1] amounted to 3.14%; in test [2], 3.16%; in test [3], 3.99%.
`CN(CCO)Cc1cccc(-c2ccc(NC(=O)c3cccc(C#N)c3)cc2)c1`: the figures for the inhibition in test [1], in test [2] and in test [3] were 1.6%, 0.52% and -2.56%, respectively.
For `CCN(CC)CCCC(C)Nc1c2ccccc2nc2ccc3ccccc3c12` (stereo unspecified), in that order: 1.95%, 2.89% and 2.22%.
As for `CN(C)Cc1c(O)ccc2[nH]c(-c3cccc(F)c3)nc12`, the inhibition is 2.87% in test [1], 2.53% in test [2] and 0.64% in test [3].
Turning to `c1ccc2[nH]c(-c3ccc(-c4ccc(CNCC5CCCO5)cc4)s3)nc2c1` (stereo unspecified), the inhibition in test [1] is 5.5%; in test [2], 4.61%; in test [3], 5.42%.
